# The list is not random: actives were taken first. Their share in the collection is about 2.2%.
# TRPM1 prom inh = MITF TRPM1 promoter inhibition in SK-MEL-5 cells. AID 488899. actives 0.83% (n = 330,000). SK-MEL-5 TRPM1 promoter luciferase, 24 h. inhibition, % at 12.5 µM;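 active means mean inhibition across replicates of 60% or more, whatever share of single replicates reaches that level; inconclusive means some that reach 60%, reason not given; inactive means mean inhibition across replicates below 60%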
# EBV LMP1 NFkB = inhibitors of Epstein-Barr LMP1-induced NF-kappaB reporter | LMP1-induced NF-kappaB luciferase reporter cells, luminescence | actives 0.69% (n = 350,000) | inhibition, % at 12.5 µM; in the data active means inhibition above about 41%; inconclusive means no clear call, values can overlap the other calls
# EWS-Fli inh = inhibitors of EWS/Fli oncoprotein transcriptional activity | A673 NR0B1-luciferase reporter, viability-normalised | inhibition, % at 12.6 µM | actives 0.67% (n = 350,000);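 active means mean inhibition of at least 50% after viability correction, with every replicate also passing that limit; inconclusive means mean reaches 50% but only one of two replicates passes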;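 further: firefly luciferase signal divided by Alamar Blue viability fluorescence both relative to DMSO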
# Shn3 inh set2 = Schnurri-3 reporter inhibition in Clone20 osteoblasts; actives 0.52% (n = 360,000); AID 588674; inhibition, % at 12.5 µM; Clone20 osteoblast Shn3 3'UTR firefly luciferase, 24 h;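 active means mean inhibition of at least 75% with every replicate also reaching 75%; inconclusive means mean inhibition at least 75% but some replicate below; inactive means mean inhibition below 75%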
# LGR2 inh = Drosophila LGR2 receptor signaling inhibition; AID 720647; HEK293 LGR2, CRE-luciferase, bursicon-stimulated, 4 h; inhibition, % at 9.99 µM; actives 0.35% (n = 380,000);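 active means drop in luminescence signal, shown as inhibition above about 50% in the replicate tests, limit read from the data, passing the limit was not always enough; inconclusive means probably only some replicates passing the limit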;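 further: agonist challenge used bursicon conditioned medium at about half maximal strength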
# PAX8 inh HTS = lowers PAX8-driven luciferase in RMG-I cells; RMG-I TPO-luciferase reporter, SteadyGlo, 24 h; inhibition, % at 12.6 µM; actives 1.2% (n = 360,000);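 active means mean replicate inhibition at least 60% with every replicate also reaching 60%; inconclusive means only one of the two criteria is met; inactive means mean below 60% and not all replicates reaching 60%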;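 further: luciferase light reporting Pax8 driven TPO promoter activity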
# A number is an active result; 0 = inactive; ? = inconclusive; - = no result shown; ! = not confirmed by another sample.
SMILES,TRPM1 prom inh,EBV LMP1 NFkB,EWS-Fli inh,Shn3 inh set2,LGR2 inh,PAX8 inh HTS
NC1=NC[C@@H](CC2CCCCC2)N1CCc1cc(C(F)(F)F)cc(C(F)(F)F)c1,99.4,0,-,97.3,-,-
O=C(Nc1ccc(Cl)cc1)Nc1ccc(N2CCCC2)c(S(=O)(=O)Nc2ccccc2Cl)c1,71,0,-,97,0,101
COCCN(C(=O)C1CCCC1)c1c(N)n(Cc2ccccc2)c(=O)[nH]c1=O,0,0,0,0,0,0
CCCCN1C(=N)N([C@@H](CN2CCC[C@H]2CN2C(N)=NC[C@@H]2Cc2ccccc2)C(C)C)C[C@H]1Cc1ccccc1,0,0,0,0,0,63
CCc1ccc(Nc2n[n+](-c3ccccc3)c(-c3c(Cl)cccc3Cl)s2)cc1,0,44,0,92,0,101
CCC(=O)N[C@@H]1CC[C@@H](CC(=O)NCc2cc(F)cc(F)c2)O[C@@H]1CO,-,-,0,-,0,0
Cc1ccc(C)c(-n2c3nc(=O)[nH]c(=O)c-3cc3cc([N+](=O)[O-])ccc32)c1,?,0,70,0,0,0
CCC(=O)/C=C1/Sc2ccccc2N1CC,0,0,-,0,0,-
COc1ccccc1CN1[C@@H]2c3cccc(=O)n3C[C@@H]2[C@@H](CO)[C@@H]1C(=O)NCCc1ccncc1,-,-,0,-,0,0
COc1ccccc1C#Cc1cnc2c(c1)C(=O)N([C@@H](C)CO)C[C@@H](C)[C@H](CN(C)S(=O)(=O)c1cn(C)cn1)O2,-,-,0,-,0,0
Cc1ccc(-c2ccc(C3[C@@H]4CN(C(=O)Nc5ccc(C(F)(F)F)cc5)C[C@H]3N4)cc2)cc1 (stereo partly specified),-,-,0,-,0,91!
C[C@@H]1CCCCO[C@H](CN(C)CC2CCCCC2)[C@@H](C)CN([C@H](C)CO)C(=O)c2cc(NS(=O)(=O)c3ccc(F)cc3)ccc2O1,-,-,0,-,0,0
Cc1cccnc1NC(=O)c1ccc(S(=O)(=O)NCc2ccco2)cc1,0,0,0,0,0,0
COCC#Cc1cnc2c(c1)C(=O)N([C@H](C)CO)C[C@H](C)[C@H](CN(C)S(C)(=O)=O)O2,-,-,0,-,0,0
COc1ccc(S(=O)(=O)Nc2ccc3c(c2)CC(=O)N([C@@H](C)CO)C[C@@H](C)[C@H](CN(C)Cc2ccc(Cl)c(Cl)c2)O3)cc1,-,-,0,-,0,0
Cc1noc(C)c1S(=O)(=O)Nc1ccc2c(c1)C(=O)N([C@@H](C)CO)C[C@@H](C)[C@H](CN(C)Cc1ccc(C(F)(F)F)cc1)OCCCC[C@H](C)O2,-,-,-,-,0,64
O=C(C[C@H]1CC[C@@H](NS(=O)(=O)c2ccccc2)[C@@H](CO)O1)NCc1ccccc1F,-,-,0,-,0,0
CCc1ccc(O)c(CNCCNCc2cc(CC)ccc2O)c1,0,0,0,86,0,0
Cc1ccc2nc(-c3ccc(NC(=S)NC4CC(C)(C)NC(C)(C)C4)cc3)sc2c1,0,0,0,0,62,91
O=C(Nc1ccc(NC(=O)c2ccco2)cc1)c1ccco1,0,0,-,0,0,0
COc1ccc2c3c(n(C)c2c1)[C@H](CO)N(CC1CCCCC1)CC31CCN(C(=O)CN(C)C)CC1,-,-,0,-,0,-
O=C(Nc1cccc(NC(=O)c2cccnc2)c1)c1ccccc1,0,0,-,0,0,0
COCC(=O)Nc1ccc2c(c1)C(=O)N(C)[C@@H]1CC[C@H](CC(=O)NCC(F)(F)F)O[C@@H]1CO2,-,-,0,-,0,0
COc1ccc(CNC(=O)C[C@H]2C[C@H]3c4cc(NS(=O)(=O)c5ccc(F)cc5)ccc4O[C@H]3[C@H](CO)O2)cc1,-,-,0,-,0,-
CC(C)Oc1ccc(C(CCNCc2ccc(O)cc2)c2ccccc2)cc1 (stereo unspecified),86,0,?,0,0,0
SMILES,TRPM1 prom inh,EBV LMP1 NFkB,EWS-Fli inh,Shn3 inh set2,LGR2 inh,PAX8 inh HTS
Nc1c2ccccc2nc2ccccc12,84,0,0,0,96,0
CN(C(=O)c1cccc(NC(=O)Cc2ccc(NC(=O)C3CCCN(C(=O)CCc4ccccc4)C3)cc2)c1)C1CCC1 (stereo unspecified),62,0,0,0,0,0
CN(C)CCOc1ccc(-c2c(-c3ccsc3)sc3ccccc23)cc1,0,0,0,0,-,0
C[C@@H]1CN([C@@H](C)CO)C(=O)c2cc(N(C)C)ccc2O[C@@H]1CN(C)Cc1ccc(Oc2ccccc2)cc1,-,-,0,-,0,83.6
CSc1ccccc1C(=O)N1CCC2(CC1)CC(=O)c1ccccc1O2,0,?,0,0,0,0
Cc1c(CCOC(=O)C23CC4(C)CC(C)(CC(C)(C4)C2)C3)sc[n+]1CC(=O)c1ccccc1,?,0,0,90.3,0,0
C[C@H]1CCCCO[C@@H](CN(C)S(=O)(=O)c2ccc(Cl)cc2)[C@@H](C)CN([C@@H](C)CO)C(=O)c2cc(NC(=O)CCC(F)(F)F)ccc2O1,-,-,0,-,0,73
O=C(Nc1ccccc1O)c1ccc(NS(=O)(=O)c2cccc3cccnc23)cc1,0,47,0,0,0,0
C[C@H](CO)N1C[C@H](C)[C@@H](CN(C)Cc2ccccc2)OCCCC[C@H](C)Oc2ccc(NC(=O)Nc3ccc4c(c3)OCO4)cc2C1=O,-,-,64,-,0,0
O=C(CCl)N=c1sccn1Cc1cccc2ccccc12,0,0,0,0,0,111
CCOC(=O)c1c(NC(=O)C2C3CCC(O3)C2C(=O)O)sc(C)c1-c1ccc(F)cc1 (stereo unspecified),0,80,-,0,-,-
CSc1ccccc1NC(=O)c1ccc(N2CC3CC(C2)c2cccc(=O)n2C3)c(NC(=O)c2cccnc2)c1 (stereo unspecified),0,0,0,0,0,0
C[C@H](CO)N1C[C@H](C)[C@@H](CN(C)Cc2cncnc2)Oc2ncc(/C=C/c3ccccc3)cc2C1=O,-,-,0,-,0,-
COc1ccc(S(=O)(=O)Nc2ccc3c(c2)C(=O)N([C@@H](C)CO)C[C@@H](C)[C@@H](CN(C)C(=O)CCC(F)(F)F)OCCCC[C@@H](C)O3)cc1,-,-,0,-,0,0
C[C@H](CO)N1C[C@H](C)[C@@H](CN(C)C(=O)CCC(F)(F)F)OCCCC[C@H](C)Oc2ccc(NS(=O)(=O)c3cn(C)cn3)cc2C1=O,-,-,0,-,0,0
COc1ccc(/C=C2\N=C(C)OC2=O)cc1[N+](=O)[O-],0,46,0,0,0,0
COc1ccc(NC(=O)Nc2ccc3c(c2)C(=O)N([C@H](C)CO)C[C@@H](C)[C@H](CN(C)Cc2ccc(C(F)(F)F)cc2)O3)cc1,-,-,0,-,0,0

# Bioassay records as filed in PubChem BioAssay.
